# Assay results published in PubChem BioAssay AID743293 (Broad Institute, 2014).
# Results with a measured potency or affinity are listed apart. The source made the active and inactive calls.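 The calls were made as follows: active = compounds lowering fluorescence with a fitted half-maximal concentration at or below a set limit tied to top dose; inconclusive = flat curve with 30 to 70% inhibition, or poor fit; inactive = the rest.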
# Biological target: Caspase-9 (Homo sapiens) (UniProt P55211)
# Experiment: caspase-9 enzyme inhibition, dose response, selectivity assay for caspase-6 inhibitor project, biochemical, fluorescence, plate reader, cherry-picked samples (AID 743293)
# Settings: purified caspase-9, Z-LEHD-R110 cleavage fluorescence; series mostly up to 35 µM
# Sequence of Caspase-9 (Homo sapiens) (P55211 whole entry, looked up): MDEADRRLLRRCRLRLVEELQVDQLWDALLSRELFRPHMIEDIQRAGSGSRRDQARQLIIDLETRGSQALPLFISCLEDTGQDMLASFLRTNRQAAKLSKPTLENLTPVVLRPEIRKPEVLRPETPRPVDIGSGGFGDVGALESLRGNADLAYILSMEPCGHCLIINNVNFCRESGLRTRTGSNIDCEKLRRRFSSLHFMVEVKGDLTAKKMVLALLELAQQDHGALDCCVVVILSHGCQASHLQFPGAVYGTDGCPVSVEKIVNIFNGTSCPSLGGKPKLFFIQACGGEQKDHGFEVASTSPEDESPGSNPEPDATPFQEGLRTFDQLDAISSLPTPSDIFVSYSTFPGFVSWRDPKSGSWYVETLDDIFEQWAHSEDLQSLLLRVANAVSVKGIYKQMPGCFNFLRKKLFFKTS
compound,measurement,value
CC(Cc1ccc(O)cc1)NCC(O)c1ccc(O)c(O)c1 (stereo unspecified),outcome,inactive
